Activity calls are given as the source filed them.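 How the source made its calls: active means blocks over 70% of labeled estradiol binding at 10 µM, or over a set limit at 100 nM; inactive means the rest.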
Each compound was assayed against Estrogen receptor beta (Homo sapiens) (UniProt Q92731) (assay: displacement of fluorescent estrogen from ERbeta – cell-based, Cos7 ERbeta-GFP, flow cytometry, primary screen (AID 1210;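 further: 0% = DMSO vehicle wells and 100% = complete loss of labeled estradiol signal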)). Conditions: fluorescent estrogen binding, at 10 µM, stronger effect = higher value.
Estrogen receptor beta (Homo sapiens), sequence (Q92731 whole entry, looked up): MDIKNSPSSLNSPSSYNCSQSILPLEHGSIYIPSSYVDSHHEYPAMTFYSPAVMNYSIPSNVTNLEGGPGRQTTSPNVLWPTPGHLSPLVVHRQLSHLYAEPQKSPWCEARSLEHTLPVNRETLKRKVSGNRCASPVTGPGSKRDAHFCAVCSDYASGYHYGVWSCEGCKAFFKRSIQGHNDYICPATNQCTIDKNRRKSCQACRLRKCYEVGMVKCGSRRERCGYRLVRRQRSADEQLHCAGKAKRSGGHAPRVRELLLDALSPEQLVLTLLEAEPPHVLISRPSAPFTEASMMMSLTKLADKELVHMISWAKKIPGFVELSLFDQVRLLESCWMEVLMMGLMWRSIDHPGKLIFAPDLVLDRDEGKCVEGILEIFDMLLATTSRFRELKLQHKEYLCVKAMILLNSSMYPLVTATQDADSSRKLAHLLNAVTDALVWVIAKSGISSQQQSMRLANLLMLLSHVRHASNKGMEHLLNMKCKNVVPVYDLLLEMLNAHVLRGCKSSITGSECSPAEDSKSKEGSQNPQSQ
For `O=C(CSc1nc2c(cnn2-c2ccccc2)c(=O)[nH]1)c1ccc(Cl)cc1`, the inhibition was 39% (inactive).
For `Cc1nn(-c2ccccc2)c(C)c1NC(=O)Cc1cccs1`, the inhibition was 67% (inactive).
`Cc1ccc2occ(C3NC(C(=O)O)CS3)c(=O)c2c1` (stereo unspecified) was tested, and the inhibition was 62% (inactive).
With `O=C(Nc1cccc(-c2cnc3ccccc3n2)c1)c1cccc(NC(=O)c2ccco2)c1` the inhibition was 58% (inactive).
`O=C(c1cc2ncc(Br)cn2n1)N1CCN(C(=O)c2ccco2)CC1` was tested, and the inhibition was 62% (active).
`Oc1ccc(-c2cn3c(n2)SCC3)cc1` was tested, and the inhibition was 64% (inactive).
For `CS(=O)(=O)c1ccc2nc(NC(=O)CCC(=O)c3cccs3)sc2c1`, the inhibition was 62% (inactive).
For `COC(=O)c1ccc(CC(=O)c2ccc(O)cc2O)o1`, the inhibition was 44% (inactive).
In the case of `Cc1nnc(SCC(=O)NC(=O)NCc2ccco2)n1Cc1ccccc1`, the inhibition was 71% (active).
In the case of `COc1cc(C(Nc2ccccn2)c2ccc3ccc(C)nc3c2O)cc(OC)c1O` (stereo unspecified), the inhibition was 0% (inactive).
With `CCOc1ccccc1N1CSC2=C(C#N)C(c3c(OC)ccc4ccccc34)CC(=O)N2C1` (stereo unspecified) the inhibition was 35% (inactive).
With `O=C1c2ccccc2C(=O)N1CCCc1nc2ccccc2c(=O)n1CCCn1ccnc1` the inhibition was 61% (inactive).
In the case of `CC(=O)c1ccc2c(c1)C1C=CCC1C(C(=O)O)N2` (stereo unspecified), the inhibition was 19% (inactive).
`Cc1oc(-c2ccc(Cl)cc2)cc1-c1nn2c(-c3ccoc3C)nnc2s1` was tested, and the inhibition was 57% (inactive).
`CCOC(=O)C1=c2/c(=C/c3ccccc3OC)c(N)c(C#N)n2C(=O)C(c2ccccc2OC)S1` (stereo unspecified) was tested, and the inhibition was 34% (inactive).
With `Cc1ccc(Cc2cncc(O)c2)cc1S(=O)(=O)O` the inhibition was 0% (inactive).
For `CC1(C)CC(=O)c2c(oc3cc(O)c(O)cc23)C1`, the inhibition was 11% (inactive).
For `COc1cc2c(cc1OC)C(Cc1ccc(O)cc1)NCC2` (stereo unspecified), the inhibition was 23% (inactive).
With `CSc1ccccc1NC(=O)c1noc2c1CCC2` the inhibition was 26% (inactive).
In the case of `Cc1ccc(Oc2cc(N3CCOCC3)nc(-c3ccccc3)n2)cc1`, the inhibition was 35% (inactive).
`COc1cccc(-c2nnc(NC(=O)Cc3cccs3)s2)c1` was tested, and the inhibition was 30% (inactive).
`C/C(N)=C(/C#N)C(=O)CSc1nnc(Nc2ccccc2C)s1` was tested, and the inhibition was 44% (inactive).
In the case of `O=C(CSc1nnnn1-c1ccccc1)Nc1nsc(-c2ccc(Cl)cc2)n1`, the inhibition was 36% (inactive).
For `O=C(Nc1cccc(-c2cn3cccnc3n2)c1)c1ccc2c(c1)OCO2`, the inhibition was 26% (inactive).
For `CC(C)(C)OC(=O)N1CCN(c2ccc(NC(=O)Cn3nnc(-c4ccccc4)n3)cc2)CC1`, the inhibition was 64% (inactive).
`CC(Oc1ccc(Cl)cc1Cl)C(=O)Nc1ccc2oc(-c3ccncc3)nc2c1` (stereo unspecified) was tested, and the inhibition was 50% (inactive).
`CCn1nnc(NC(=O)CSc2ccc(Cl)cc2)n1` was tested, and the inhibition was 13% (active).
For `CSc1ccc(S(=O)(=O)Nc2cccc(F)c2)cc1`, the inhibition was 21% (active).
In the case of `O=C(COC(=O)CCOc1ccccc1)NCc1ccco1`, the inhibition was 54% (inactive).
`Cc1nn(-c2ccccc2)c(/N=C/c2ccc(O)cc2)c1-c1ccccc1` was tested, and the inhibition was 78% (active).
In the case of `COc1cc(/C=N/N2CCN(C3c4ccccc4-c4ccccc43)CC2)ccc1O`, the inhibition was 39% (inactive).
With `O=C(Nc1ccc2oc(-c3ccccc3F)nc2c1)c1cncc(Br)c1` the inhibition was 63% (inactive).
For `COc1ccc(C2CC(c3c(-c4ccccc4)c4cc(Cl)ccc4[nH]c3=O)=NN2S(C)(=O)=O)cc1OC` (stereo unspecified), the inhibition was 1% (inactive).
`COC(=O)c1c(NC(=O)Cc2cccs2)sc2c1CCCC2` was tested, and the inhibition was 41% (inactive).
In the case of `Cc1oc2c(C)c(O)ccc2c(=O)c1-c1ccc2ccccc2n1`, the inhibition was 15% (inactive).
With `O=C1Nc2ccccc2SC(c2ccccc2)C1O` (stereo unspecified) the inhibition was 56% (inactive).
With `COC(=O)c1[nH]c2ccc(C)cc2c1NC(=O)CN1CCCc2ccccc21` the inhibition was 56% (inactive).
With `Cc1ccc(NC(=O)CN2C(=O)S/C(=C/c3ccc(-c4cc(C(=O)O)ccc4C)o3)C2=O)cc1C` the inhibition was 36% (inactive).

Same assay, conditions: fluorescent estrogen binding, ligand binding inhibition, at 0.1 µM, stronger effect = higher value
Compound `O=C(CSc1nc2c(cnn2-c2ccccc2)c(=O)[nH]1)c1ccc(Cl)cc1` has an inhibition of 34%.
`Cc1nn(-c2ccccc2)c(C)c1NC(=O)Cc1cccs1` was tested, and the inhibition was 25%.
Work on `Cc1ccc2occ(C3NC(C(=O)O)CS3)c(=O)c2c1` (stereo unspecified) yielded an inhibition of 27%.
`O=C(Nc1cccc(-c2cnc3ccccc3n2)c1)c1cccc(NC(=O)c2ccco2)c1` gave an inhibition of 43%.
Compound `O=C(c1cc2ncc(Br)cn2n1)N1CCN(C(=O)c2ccco2)CC1` has an inhibition of 67%.
`Oc1ccc(-c2cn3c(n2)SCC3)cc1` gave an inhibition of 10%.
`CS(=O)(=O)c1ccc2nc(NC(=O)CCC(=O)c3cccs3)sc2c1` was tested, and the inhibition was 9%.
With `COC(=O)c1ccc(CC(=O)c2ccc(O)cc2O)o1` the inhibition was 20%.
Work on `Cc1nnc(SCC(=O)NC(=O)NCc2ccco2)n1Cc1ccccc1` yielded an inhibition of 53%.
`COc1cc(C(Nc2ccccn2)c2ccc3ccc(C)nc3c2O)cc(OC)c1O` (stereo unspecified) gave an inhibition of 20%.
Compound `CCOc1ccccc1N1CSC2=C(C#N)C(c3c(OC)ccc4ccccc34)CC(=O)N2C1` (stereo unspecified) has an inhibition of 28%.
`O=C1c2ccccc2C(=O)N1CCCc1nc2ccccc2c(=O)n1CCCn1ccnc1` gave an inhibition of 20%.
Work on `CC(=O)c1ccc2c(c1)C1C=CCC1C(C(=O)O)N2` (stereo unspecified) yielded an inhibition of 6%.
Work on `Cc1oc(-c2ccc(Cl)cc2)cc1-c1nn2c(-c3ccoc3C)nnc2s1` yielded an inhibition of 29%.
`CCOC(=O)C1=c2/c(=C/c3ccccc3OC)c(N)c(C#N)n2C(=O)C(c2ccccc2OC)S1` (stereo unspecified) was tested, and the inhibition was 46%.
Compound `Cc1ccc(Cc2cncc(O)c2)cc1S(=O)(=O)O` has an inhibition of 13%.
`CC1(C)CC(=O)c2c(oc3cc(O)c(O)cc23)C1` was tested, and the inhibition was 3%.
With `COc1cc2c(cc1OC)C(Cc1ccc(O)cc1)NCC2` (stereo unspecified) the inhibition was 13%.
With `CSc1ccccc1NC(=O)c1noc2c1CCC2` the inhibition was 12%.
`Cc1ccc(Oc2cc(N3CCOCC3)nc(-c3ccccc3)n2)cc1` was tested, and the inhibition was 15%.
With `COc1cccc(-c2nnc(NC(=O)Cc3cccs3)s2)c1` the inhibition was 47%.
Compound `C/C(N)=C(/C#N)C(=O)CSc1nnc(Nc2ccccc2C)s1` has an inhibition of 13%.
`O=C(CSc1nnnn1-c1ccccc1)Nc1nsc(-c2ccc(Cl)cc2)n1` gave an inhibition of 21%.
For `O=C(Nc1cccc(-c2cn3cccnc3n2)c1)c1ccc2c(c1)OCO2`, the inhibition was 48%.
`CC(C)(C)OC(=O)N1CCN(c2ccc(NC(=O)Cn3nnc(-c4ccccc4)n3)cc2)CC1` showed an inhibition of 6%.
Compound `CC(Oc1ccc(Cl)cc1Cl)C(=O)Nc1ccc2oc(-c3ccncc3)nc2c1` (stereo unspecified) has an inhibition of 27%.
With `CCn1nnc(NC(=O)CSc2ccc(Cl)cc2)n1` the inhibition was 68%.
`CSc1ccc(S(=O)(=O)Nc2cccc(F)c2)cc1` gave an inhibition of 75%.
In the case of `O=C(COC(=O)CCOc1ccccc1)NCc1ccco1`, the inhibition was 37%.
`Cc1nn(-c2ccccc2)c(/N=C/c2ccc(O)cc2)c1-c1ccccc1` gave an inhibition of 44%.
`COc1cc(/C=N/N2CCN(C3c4ccccc4-c4ccccc43)CC2)ccc1O` showed an inhibition of 10%.
`O=C(Nc1ccc2oc(-c3ccccc3F)nc2c1)c1cncc(Br)c1` gave an inhibition of 25%.
In the case of `COc1ccc(C2CC(c3c(-c4ccccc4)c4cc(Cl)ccc4[nH]c3=O)=NN2S(C)(=O)=O)cc1OC` (stereo unspecified), the inhibition was 64%.
Compound `COC(=O)c1c(NC(=O)Cc2cccs2)sc2c1CCCC2` has an inhibition of 18%.
`Cc1oc2c(C)c(O)ccc2c(=O)c1-c1ccc2ccccc2n1` showed an inhibition of 54%.
Compound `O=C1Nc2ccccc2SC(c2ccccc2)C1O` (stereo unspecified) has an inhibition of 26%.
`COC(=O)c1[nH]c2ccc(C)cc2c1NC(=O)CN1CCCc2ccccc21` gave an inhibition of 26%.
`Cc1ccc(NC(=O)CN2C(=O)S/C(=C/c3ccc(-c4cc(C(=O)O)ccc4C)o3)C2=O)cc1C` gave an inhibition of 21%.
